Each structure is given as a SMILES string. Compounds without any hit were thinned out: in the full panel of roughly 83,000, 20% have a hit.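 Treatment: one concentration, 48 hours, 96-well format. Scoring: percent growth, with anything below 10 considered active.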 Values without a mark were called inactive. Calls of active or inactive are those of the source.

For this test, the system named is U251 CNS. Briefly: NCI-60 one-dose screen, 48 h (100 = growth as untreated, 0 = no growth, -100 = all killed). As to conditions: 10 µM unless noted. The protocol: Growth inhibition of the U251 human tumor cell line is measured as a screen for anti-cancer activity. Cells are grown in 96 well plates and exposed to the test compound for 48 hours. Compounds are tested at a single concentration, which is 10^-5 M for most compounds. The reported endpoint is percent growth (GI% or GIPRCNT), where numbers from 0 - 100% represent growth inhibition, and numbers from -100% - 0 represent cell death. For example, a value of 40 represents 60% growth inhibition. A value of 0 means no net growth occurred over the course of the experiment. A value of -40 indicates 40% of cells at the beginning of the experiment died by the end of the experiment. A value of -100 means all cells are dead at the end of the experiment.
NCI-60 Human Tumor Cell Lines Screen was performed using the standard one-dose NCI protocol, which is described in more detail at https://dtp.cancer.gov/discovery_development/nci-60/default.htm.
Compounds with GIPRCNT values below 10 were considered active. Activity score was based on GIPRCNT using the following formula: […]
Score is 0 for GIPRCNT values of 100 or above, 50 for GIPRCNT values of 0, and 100 for GIPRCNT values of -100.
Turning to `CC(=O)n1cc(/C=C2\N=C(c3ccc(Cl)cc3)N(c3ccc(S(=O)(=O)Nc4nccs4)cc3)C2=O)c2ccccc21`, the growth is 56.2%. As for `COc1ccc(CCNC=O)cc1OC`, the growth was 110%.

For the compound `Cc1cn(-c2cc(C(=O)Nc3cccc(-n4ccc5c(NC(=O)c6ccccc6)nccc54)c3)cc(C(F)(F)F)c2)cn1`, the growth was -3.87% (active). Then `O=C(NC(=S)Nc1ccc(Cl)cc1)c1ccccc1`, with 96.4%.

For `CC(C(=O)O)N1C(N)=NNC1c1ccccc1O` (stereo not given), the growth is 85.9%. To `CN(C)CC/C=C1\c2ccccc2Sc2ccc(Cl)cc21` belongs 49.5%.

Consider `COc1ccccc1N1CCN(CC(O)COc2c(Br)c(Br)c(Br)c3c2OC(C)(C)C3)CC1` (stereo not given), for which the growth was 52.7%. For the compound `Cc1ccc2[nH]c3nc4cccnc4c(C)c3c2c1`, the growth is 75.7%. Then `O=C(Nc1ccc(-n2cc(-c3ccncc3)c(-c3ccc(O)c(Cl)c3)n2)cc1)Nc1cc(C(F)(F)F)cc(C(F)(F)F)c1`, with 37.7%; and `O=C(C[n+]1cccc(Br)c1)c1ccc2c(c1)CCCC2`, with 102%. Take `C=C(C)[C@@H]1C/C=C(\COC(=O)[C@H](OC(C)=O)C(NC(=O)c2ccccc2)c2ccccc2)CC[C@H]2O[C@]2(C)CC/C=C(\C)CC1` (stereo not given in full): the growth is 71.4% [5 µM]. Then `COc1cc(NC(C)CCCN2C(=O)c3ccccc3C2=O)c2nc(C)ccc2c1OC` (stereo not given), with 94.2%; and `O=c1c(-c2ccc3c(c2)OCO3)coc2c(CO)c(O)ccc12`, with -92.6% (active); and `CN(C)CCCOc1c(Br)cc(/C=C/C(=O)N(C)CCc2cc(Br)c(OCCCN(C)C)c(Br)c2)cc1Br`, with 7.24% (active). To `O=C1/C(=C/c2cccc3cnccc23)Cc2cc(F)ccc21` belongs 95.8%.

As to `COc1ccc2c(-c3ccc(F)cc3)c(C#N)c(=NC(C)=O)oc2c1`, the growth was 39.5%.

As for `COc1ccc(Cl)cc1NC(=O)c1cc2c([nH]1)-c1nc(NC(=O)C(C)C)sc1CC2`, the growth was 96.5%. Then `Cc1[nH]c2ccc(F)cc2c1CCNC(=O)C1CCN(C(=O)c2ccc(-c3ccccc3)cc2)CC1`, with 48.7%. Then `COc1ccc(-c2ccc(NC(=O)Nc3ccc(Cl)c(C(F)(F)F)c3)c(C)n2)cc1`, with 33.6%. Then `CS(=O)(=O)Nc1cccc(-c2ccc3ncnc(Nc4cncc(Cl)c4)c3c2)c1`, with 23.8%.

Regarding `CCn1cc(C(=O)O)c(=O)c2cc(F)c(N3CCN(CC(=O)Nc4ccc(C(C)=O)cc4)CC3)cc21`, the growth is 99.6%. To `CC(CCC(=O)O)[C@H]1CCC2C3C(=O)C[C@@H]4CC(=O)CC[C@]4(C)C3CC(=O)[C@@]21C` (stereo not given in full) belongs 95%; to `Cc1ccc[n+](CC(=O)c2cccc3ccccc23)c1`, 106%; to `S=c1ssnc1-c1ccccn1`, 28.9%.

Take `CC(NCCC(c1ccccc1)c1ccccc1)c1ccccc1` (stereo not given): the growth was 61.1%. Regarding `CC[C@H]1[C@@H]2C=C[C@@H]3[C@H]4C/C=C\C(=O)NCCC[C@@H]5NC(=O)/C(=C(O)/C=C/[C@@H]4C[C@@H]3[C@H]2C[C@H]1C)C5=O`, the growth is 46.5%. To `CCc1c(C)c2cc3c(c(C)c2oc1=O)OCC(=O)N3` belongs 62%. As for `CC(C)CNCC(O)COc1ccc(C(C)(C)c2ccc(OCC(O)CNCC(C)C)cc2)cc1` (stereo not given), the growth was -5.63% (active).

Regarding `CC(C)(C)OC(=O)N1CCN(CCn2cc(C(F)(F)F)c3c(Cl)ncnc32)CC1`, the growth was 17.3%. `O=c1c2ccccc2sc2c(N3CCCC3)nc3ccccc3c12`: the growth was 98.5%.

As for `CN1CCN(Cn2nc(-c3cc(Cl)cc(Cl)c3Cl)n(/N=C/c3ccc(Cl)cc3)c2=S)CC1`, the growth is 93.1%. For the compound `CCCCNc1cc(C(=O)O)cc(S(N)(=O)=O)c1Oc1ccccc1`, the growth was 99.8%.

`O=C1c2ccccc2C(=O)c2c(NCCN=Cc3c(O)ccc4ccccc34)cccc21`: the growth was 83%. To `CC(C)(C)NCC(O)COc1c(Br)c(Br)c(Br)c2c1OC(C)(C)C2` (stereo not given) belongs -92.4% (active). For the compound `CCCCn1c(-c2cccc(OC)c2)nc2cc(OC)c(OC)cc2c1=O`, the growth was 96.3%. Then `O=C(CSc1nnc(-c2ccccc2)o1)Nc1ccc(C(=O)/C=C/c2ccccc2)cc1`, with 44.1%. To `ClC1c2ccccc2CCc2ccccc21` belongs 96.6%. To `CC1CCC(C(C)C)C(NN)C1` (stereo not given) belongs 96.3%.

Regarding `CCOc1ccc(-n2c(-c3cc(OC)c(OC)c(OC)c3)nnc2-c2ccc(OC)cc2N)cc1`, the growth is 65.6%. On to `CN1CCN(Cn2nc(-c3cc(F)c(Cl)cc3Cl)n(/N=C/c3ccc(N(C)C)cc3)c2=S)CC1`, for which the growth is 95.2%.

The record behind these values is PubChem BioAssay (NCI).
